Measured values: the supplement of paper PMC7765376
Over roughly 1,500 compounds, “Excess HSA synergy score (sum over dose matrix of excess over highest single agent)” has its median near 43; the lowest 2% begin near -900. This is one part of a sample in which the lowest values are shown more often than they occur.

System: PEO-1
Experiment: Excess HSA synergy score (sum over dose matrix of excess over highest single agent) (score (summed % response)); higher = less synergy / more antagonism (negative = synergy)
Conditions: 72 h, read-out: viability/apoptosis luminescence (CellTiter-Glo or Caspase3-Glo / not stated per table)
[1] = matrix design: 6x6, 5-fold dilutions (primary screen)

In the case of `COc1cc2c(cc1Cc1cccc(Cl)c1F)c(=O)c(C(=O)O)cn2[C@H](CO)C(C)C` [Elvitegravir] + CC[C@H](NC(=O)[C@H](C)NC)C(=O)N1C[C@@H](O)C[C@H]1Cc1c(-c2[nH]c3cc(F)ccc3c2C[C@@H]2C[C@H](O)CN2C(=O)[C@H](CC)NC(=O)[C@H](C)NC)[nH]c2cc(F)ccc12 [Birinapant], the “Excess HSA synergy score” value [1] is reported as 326.
For `Cc1ccc(/C=N/NC(=O)c2ccccc2Oc2ccccc2)o1` + CC[C@H](NC(=O)[C@H](C)NC)C(=O)N1C[C@@H](O)C[C@H]1Cc1c(-c2[nH]c3cc(F)ccc3c2C[C@@H]2C[C@H](O)CN2C(=O)[C@H](CC)NC(=O)[C@H](C)NC)[nH]c2cc(F)ccc12 [Birinapant], the “Excess HSA synergy score” value [1] was 277.
With `Cc1cnc(-c2cc(N3CCN(C(=O)CCS(C)(=O)=O)CC3)ncc2Cl)c(C)c1` + CC[C@H](NC(=O)[C@H](C)NC)C(=O)N1C[C@@H](O)C[C@H]1Cc1c(-c2[nH]c3cc(F)ccc3c2C[C@@H]2C[C@H](O)CN2C(=O)[C@H](CC)NC(=O)[C@H](C)NC)[nH]c2cc(F)ccc12 [Birinapant] the “Excess HSA synergy score” value [1] was 211.
`C=CC(=O)Nc1cc2c(Nc3ccc(F)c(Cl)c3)ncnc2cc1C#CC(C)(C)N1CCN(C)CC1` + CC[C@H](NC(=O)[C@H](C)NC)C(=O)N1C[C@@H](O)C[C@H]1Cc1c(-c2[nH]c3cc(F)ccc3c2C[C@@H]2C[C@H](O)CN2C(=O)[C@H](CC)NC(=O)[C@H](C)NC)[nH]c2cc(F)ccc12 [Birinapant] was tested, and the “Excess HSA synergy score” value [1] was 44.3.
For `CO[C@H]1C(=O)[C@]2(C)[C@@H](OC)C[C@H]3OC[C@@]3(OC(C)=O)[C@H]2[C@H](OC(=O)c2ccccc2)[C@]2(O)C[C@H](OC(=O)[C@H](O)[C@@H](NC(=O)OC(C)(C)C)c3ccccc3)C(C)=C1C2(C)C` [Cabazitaxel] + CC[C@H](NC(=O)[C@H](C)NC)C(=O)N1C[C@@H](O)C[C@H]1Cc1c(-c2[nH]c3cc(F)ccc3c2C[C@@H]2C[C@H](O)CN2C(=O)[C@H](CC)NC(=O)[C@H](C)NC)[nH]c2cc(F)ccc12 [Birinapant], the “Excess HSA synergy score” value [1] was -61.8.
For `O=C(CCN1CCN(C(=O)OCc2cc(Cl)cc(Cl)c2)CC1)c1ccc2[nH]c(=O)oc2c1` + CC[C@H](NC(=O)[C@H](C)NC)C(=O)N1C[C@@H](O)C[C@H]1Cc1c(-c2[nH]c3cc(F)ccc3c2C[C@@H]2C[C@H](O)CN2C(=O)[C@H](CC)NC(=O)[C@H](C)NC)[nH]c2cc(F)ccc12 [Birinapant], the “Excess HSA synergy score” value [1] was -22.5.
With `CC(C)(C)c1cc(C(C)(C)C)c(NC(=O)c2c[nH]c3ccccc3c2=O)cc1O` [Ivacaftor] + CC[C@H](NC(=O)[C@H](C)NC)C(=O)N1C[C@@H](O)C[C@H]1Cc1c(-c2[nH]c3cc(F)ccc3c2C[C@@H]2C[C@H](O)CN2C(=O)[C@H](CC)NC(=O)[C@H](C)NC)[nH]c2cc(F)ccc12 [Birinapant] the “Excess HSA synergy score” value [1] was 116.
For `CC(C)(OCc1nn(Cc2ccccc2)c2ccccc12)C(=O)O` [Bindarit] + CC[C@H](NC(=O)[C@H](C)NC)C(=O)N1C[C@@H](O)C[C@H]1Cc1c(-c2[nH]c3cc(F)ccc3c2C[C@@H]2C[C@H](O)CN2C(=O)[C@H](CC)NC(=O)[C@H](C)NC)[nH]c2cc(F)ccc12 [Birinapant], the “Excess HSA synergy score” value [1] was -236.
With `O=C(NNC(=O)c1ccc(CNS(=O)(=O)c2ccc(F)c(Cl)c2)cc1)c1ccccc1` + CC[C@H](NC(=O)[C@H](C)NC)C(=O)N1C[C@@H](O)C[C@H]1Cc1c(-c2[nH]c3cc(F)ccc3c2C[C@@H]2C[C@H](O)CN2C(=O)[C@H](CC)NC(=O)[C@H](C)NC)[nH]c2cc(F)ccc12 [Birinapant] the “Excess HSA synergy score” value [1] was 144.
With `CN1CCN(c2nc(C3=C(c4c[nH]c5ccccc45)C(=O)NC3=O)c3ccccc3n2)CC1` [Sotrastaurin] + CC[C@H](NC(=O)[C@H](C)NC)C(=O)N1C[C@@H](O)C[C@H]1Cc1c(-c2[nH]c3cc(F)ccc3c2C[C@@H]2C[C@H](O)CN2C(=O)[C@H](CC)NC(=O)[C@H](C)NC)[nH]c2cc(F)ccc12 [Birinapant] the “Excess HSA synergy score” value [1] was 84.5.
In the case of `C[C@@H]1CN(Cc2ccc(F)cc2)[C@@H](C)CN1C(=O)c1cc2c(C(=O)C(=O)N(C)C)cn(C)c2cc1Cl` [Talmapimod] + CC[C@H](NC(=O)[C@H](C)NC)C(=O)N1C[C@@H](O)C[C@H]1Cc1c(-c2[nH]c3cc(F)ccc3c2C[C@@H]2C[C@H](O)CN2C(=O)[C@H](CC)NC(=O)[C@H](C)NC)[nH]c2cc(F)ccc12 [Birinapant], the “Excess HSA synergy score” value [1] is reported as 190.
In the case of `OCCC#Cc1nc(-c2ccc(F)cc2)c(-c2ccncc2)n1CCCc1ccccc1` + CC[C@H](NC(=O)[C@H](C)NC)C(=O)N1C[C@@H](O)C[C@H]1Cc1c(-c2[nH]c3cc(F)ccc3c2C[C@@H]2C[C@H](O)CN2C(=O)[C@H](CC)NC(=O)[C@H](C)NC)[nH]c2cc(F)ccc12 [Birinapant], the “Excess HSA synergy score” value [1] is reported as 286.
For `COc1ccc(/C=C\c2cc(OC)c(OC)c(OC)c2)cc1NC(=O)[C@@H](N)CO` [Ombrabulin] + CC[C@H](NC(=O)[C@H](C)NC)C(=O)N1C[C@@H](O)C[C@H]1Cc1c(-c2[nH]c3cc(F)ccc3c2C[C@@H]2C[C@H](O)CN2C(=O)[C@H](CC)NC(=O)[C@H](C)NC)[nH]c2cc(F)ccc12 [Birinapant], the “Excess HSA synergy score” value [1] was -98.3.
For `O=C(CO)N1CCC(c2n[nH]c(-c3ccc(Cl)cc3)c2-c2ccncn2)CC1` + CC[C@H](NC(=O)[C@H](C)NC)C(=O)N1C[C@@H](O)C[C@H]1Cc1c(-c2[nH]c3cc(F)ccc3c2C[C@@H]2C[C@H](O)CN2C(=O)[C@H](CC)NC(=O)[C@H](C)NC)[nH]c2cc(F)ccc12 [Birinapant], the “Excess HSA synergy score” value [1] was 244.
For `CCNC(=O)Nc1ccc2ncc(Nc3ccc(C)cc3)nc2n1` + CC[C@H](NC(=O)[C@H](C)NC)C(=O)N1C[C@@H](O)C[C@H]1Cc1c(-c2[nH]c3cc(F)ccc3c2C[C@@H]2C[C@H](O)CN2C(=O)[C@H](CC)NC(=O)[C@H](C)NC)[nH]c2cc(F)ccc12 [Birinapant], the “Excess HSA synergy score” value [1] was 77.2.
With `CCNC(=O)Nc1ccc(-c2nc3c(c(N4CCOC[C@@H]4C)n2)CCN(C2COC2)C3)cc1` + CC[C@H](NC(=O)[C@H](C)NC)C(=O)N1C[C@@H](O)C[C@H]1Cc1c(-c2[nH]c3cc(F)ccc3c2C[C@@H]2C[C@H](O)CN2C(=O)[C@H](CC)NC(=O)[C@H](C)NC)[nH]c2cc(F)ccc12 [Birinapant] the “Excess HSA synergy score” value [1] was -44.2.
`C=C(C)[C@@H]1CC[C@]2(C)CC[C@]3(C)[C@H](CC[C@@H]4[C@@]5(C)CC[C@H](O)C(C)(C)[C@@H]5CC[C@]43C)[C@@H]12` [Lupeol] + CC[C@H](NC(=O)[C@H](C)NC)C(=O)N1C[C@@H](O)C[C@H]1Cc1c(-c2[nH]c3cc(F)ccc3c2C[C@@H]2C[C@H](O)CN2C(=O)[C@H](CC)NC(=O)[C@H](C)NC)[nH]c2cc(F)ccc12 [Birinapant] was tested, and the “Excess HSA synergy score” value [1] was -39.9.
`CC(C)c1cc(C(C)C)c(CC(=O)NS(=O)(=O)Oc2c(C(C)C)cccc2C(C)C)c(C(C)C)c1` [Avasimibe] + CC[C@H](NC(=O)[C@H](C)NC)C(=O)N1C[C@@H](O)C[C@H]1Cc1c(-c2[nH]c3cc(F)ccc3c2C[C@@H]2C[C@H](O)CN2C(=O)[C@H](CC)NC(=O)[C@H](C)NC)[nH]c2cc(F)ccc12 [Birinapant] was tested, and the “Excess HSA synergy score” value [1] was 95.2.
In the case of `CC(=O)C1=C(O)C=C2Oc3c(C(C)=O)c(O)c(C)c(O)c3C2(C)C1=O` (single isomer, unassigned; (+)) [(+)-Usniacin] + CC[C@H](NC(=O)[C@H](C)NC)C(=O)N1C[C@@H](O)C[C@H]1Cc1c(-c2[nH]c3cc(F)ccc3c2C[C@@H]2C[C@H](O)CN2C(=O)[C@H](CC)NC(=O)[C@H](C)NC)[nH]c2cc(F)ccc12 [Birinapant], the “Excess HSA synergy score” value [1] is reported as -123.
For `Cc1noc(-c2ccc(CSCCC(=O)O)cc2)c1NC(=O)OC(C)c1ccccc1Cl` (stereo not given) + CC[C@H](NC(=O)[C@H](C)NC)C(=O)N1C[C@@H](O)C[C@H]1Cc1c(-c2[nH]c3cc(F)ccc3c2C[C@@H]2C[C@H](O)CN2C(=O)[C@H](CC)NC(=O)[C@H](C)NC)[nH]c2cc(F)ccc12 [Birinapant], the “Excess HSA synergy score” value [1] was 351.
In the case of `CCOc1cc(C(=O)Nc2ccc(Cl)c(-c3nc4ccccc4[nH]3)c2)cc(OCC)c1OCC` + CC[C@H](NC(=O)[C@H](C)NC)C(=O)N1C[C@@H](O)C[C@H]1Cc1c(-c2[nH]c3cc(F)ccc3c2C[C@@H]2C[C@H](O)CN2C(=O)[C@H](CC)NC(=O)[C@H](C)NC)[nH]c2cc(F)ccc12 [Birinapant], the “Excess HSA synergy score” value [1] is reported as 142.
`Cc1ccc(NC(=O)c2cccc(C(C)(C)C#N)c2)cc1Nc1ccc2ncn(C)c(=O)c2c1` + CC[C@H](NC(=O)[C@H](C)NC)C(=O)N1C[C@@H](O)C[C@H]1Cc1c(-c2[nH]c3cc(F)ccc3c2C[C@@H]2C[C@H](O)CN2C(=O)[C@H](CC)NC(=O)[C@H](C)NC)[nH]c2cc(F)ccc12 [Birinapant] was tested, and the “Excess HSA synergy score” value [1] was 31.8.
In the case of `Cc1nc(Nc2n[nH]c3c2CN(C(=O)N[C@H](CN(C)C)c2ccccc2)C3(C)C)c2sccc2n1` + CC[C@H](NC(=O)[C@H](C)NC)C(=O)N1C[C@@H](O)C[C@H]1Cc1c(-c2[nH]c3cc(F)ccc3c2C[C@@H]2C[C@H](O)CN2C(=O)[C@H](CC)NC(=O)[C@H](C)NC)[nH]c2cc(F)ccc12 [Birinapant], the “Excess HSA synergy score” value [1] is reported as -399 and the “Excess HSA synergy score” value (matrix design: 10x10, 9-step dilutions (confirmatory)) is reported as -1930.
For `CC1(C)OC2=C(C(=O)c3ccccc3C2=O)[C@H](NCc2ccccc2)[C@@H]1O` + CC[C@H](NC(=O)[C@H](C)NC)C(=O)N1C[C@@H](O)C[C@H]1Cc1c(-c2[nH]c3cc(F)ccc3c2C[C@@H]2C[C@H](O)CN2C(=O)[C@H](CC)NC(=O)[C@H](C)NC)[nH]c2cc(F)ccc12 [Birinapant], the “Excess HSA synergy score” value [1] was 60.3.
